For assay [1], the target named is High affinity nerve growth factor receptor (Homo sapiens) (UniProt P04629). Conditions: at 1 µM.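 Also: each value is the mean percent inhibition of TRKA.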
Assay [2] deals with BDNF/NT-3 growth factors receptor (Homo sapiens) (UniProt Q16620). Conditions: at 0.1 µM.
The target is the same in assay [3]. Conditions: at 1 µM.
Assay [4] has as its target NT-3 growth factor receptor (Homo sapiens) (UniProt Q16288). To be noted: at 0.1 µM.
Assay [5] has the same target. Conditions: at 1 µM.
The target in assay [6] is T1, Tyrosine-protein kinase TXK (Homo sapiens) (UniProt P42681).
T1 sequence (whole entry): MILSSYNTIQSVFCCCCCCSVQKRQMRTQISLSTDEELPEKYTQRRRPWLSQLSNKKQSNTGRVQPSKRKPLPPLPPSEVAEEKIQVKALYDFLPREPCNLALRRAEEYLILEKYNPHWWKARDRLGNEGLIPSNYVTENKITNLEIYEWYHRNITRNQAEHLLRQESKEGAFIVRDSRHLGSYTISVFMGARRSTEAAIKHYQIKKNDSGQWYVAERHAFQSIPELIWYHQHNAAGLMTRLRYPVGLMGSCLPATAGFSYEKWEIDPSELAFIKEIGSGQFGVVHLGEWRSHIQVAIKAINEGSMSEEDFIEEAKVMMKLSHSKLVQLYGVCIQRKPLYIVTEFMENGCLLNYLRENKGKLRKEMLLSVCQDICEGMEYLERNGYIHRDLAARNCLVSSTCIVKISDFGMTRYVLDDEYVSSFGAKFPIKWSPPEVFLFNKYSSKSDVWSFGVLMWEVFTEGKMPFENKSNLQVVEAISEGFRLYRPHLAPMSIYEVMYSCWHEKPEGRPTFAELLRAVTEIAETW
Conditions: at 0.1 µM.

In assay [7] the target is T1, Tyrosine-protein kinase TXK (Homo sapiens). To be noted: at 1 µM.
Assay [8] deals with Non-receptor tyrosine-protein kinase TYK2 (Homo sapiens) (UniProt P29597). Conditions: at 0.1 µM.
Chain of Non-receptor tyrosine-protein kinase TYK2 (Homo sapiens) (P29597 whole entry): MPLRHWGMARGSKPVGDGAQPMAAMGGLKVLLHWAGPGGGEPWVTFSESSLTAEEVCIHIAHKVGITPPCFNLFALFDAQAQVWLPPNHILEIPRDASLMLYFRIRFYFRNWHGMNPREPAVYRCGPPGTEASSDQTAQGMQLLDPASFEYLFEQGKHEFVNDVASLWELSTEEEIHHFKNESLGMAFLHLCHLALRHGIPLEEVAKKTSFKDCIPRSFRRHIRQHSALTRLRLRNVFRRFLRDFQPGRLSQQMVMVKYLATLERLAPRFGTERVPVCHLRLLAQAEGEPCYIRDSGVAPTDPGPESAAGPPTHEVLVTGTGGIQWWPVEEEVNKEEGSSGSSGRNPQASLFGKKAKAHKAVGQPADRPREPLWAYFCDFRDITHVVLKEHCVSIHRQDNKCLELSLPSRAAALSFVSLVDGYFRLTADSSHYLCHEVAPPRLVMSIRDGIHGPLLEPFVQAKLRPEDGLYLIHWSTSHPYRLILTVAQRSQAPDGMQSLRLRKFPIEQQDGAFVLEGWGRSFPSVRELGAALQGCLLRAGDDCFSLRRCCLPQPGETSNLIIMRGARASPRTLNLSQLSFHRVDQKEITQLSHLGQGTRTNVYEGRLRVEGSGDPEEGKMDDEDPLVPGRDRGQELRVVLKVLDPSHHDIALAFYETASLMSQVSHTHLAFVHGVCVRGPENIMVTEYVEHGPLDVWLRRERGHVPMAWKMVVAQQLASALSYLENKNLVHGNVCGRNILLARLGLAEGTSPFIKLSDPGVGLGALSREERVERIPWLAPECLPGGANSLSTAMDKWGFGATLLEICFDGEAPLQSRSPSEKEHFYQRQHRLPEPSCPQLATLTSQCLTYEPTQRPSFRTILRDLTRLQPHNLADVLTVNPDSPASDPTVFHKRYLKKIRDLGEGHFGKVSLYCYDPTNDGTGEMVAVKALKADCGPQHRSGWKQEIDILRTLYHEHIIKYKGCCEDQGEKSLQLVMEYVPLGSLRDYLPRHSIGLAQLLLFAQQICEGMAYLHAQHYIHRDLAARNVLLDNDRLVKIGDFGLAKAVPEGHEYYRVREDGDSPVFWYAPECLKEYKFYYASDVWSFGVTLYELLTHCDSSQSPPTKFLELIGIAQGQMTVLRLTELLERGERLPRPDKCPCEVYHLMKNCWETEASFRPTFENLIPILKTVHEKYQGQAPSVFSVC
For assay [9], the target named is T2, Dual specificity protein kinase TTK (Homo sapiens) (UniProt P33981).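 Also: reported figures are mean TTK inhibition at 1 µM.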
T2 sequence (whole entry): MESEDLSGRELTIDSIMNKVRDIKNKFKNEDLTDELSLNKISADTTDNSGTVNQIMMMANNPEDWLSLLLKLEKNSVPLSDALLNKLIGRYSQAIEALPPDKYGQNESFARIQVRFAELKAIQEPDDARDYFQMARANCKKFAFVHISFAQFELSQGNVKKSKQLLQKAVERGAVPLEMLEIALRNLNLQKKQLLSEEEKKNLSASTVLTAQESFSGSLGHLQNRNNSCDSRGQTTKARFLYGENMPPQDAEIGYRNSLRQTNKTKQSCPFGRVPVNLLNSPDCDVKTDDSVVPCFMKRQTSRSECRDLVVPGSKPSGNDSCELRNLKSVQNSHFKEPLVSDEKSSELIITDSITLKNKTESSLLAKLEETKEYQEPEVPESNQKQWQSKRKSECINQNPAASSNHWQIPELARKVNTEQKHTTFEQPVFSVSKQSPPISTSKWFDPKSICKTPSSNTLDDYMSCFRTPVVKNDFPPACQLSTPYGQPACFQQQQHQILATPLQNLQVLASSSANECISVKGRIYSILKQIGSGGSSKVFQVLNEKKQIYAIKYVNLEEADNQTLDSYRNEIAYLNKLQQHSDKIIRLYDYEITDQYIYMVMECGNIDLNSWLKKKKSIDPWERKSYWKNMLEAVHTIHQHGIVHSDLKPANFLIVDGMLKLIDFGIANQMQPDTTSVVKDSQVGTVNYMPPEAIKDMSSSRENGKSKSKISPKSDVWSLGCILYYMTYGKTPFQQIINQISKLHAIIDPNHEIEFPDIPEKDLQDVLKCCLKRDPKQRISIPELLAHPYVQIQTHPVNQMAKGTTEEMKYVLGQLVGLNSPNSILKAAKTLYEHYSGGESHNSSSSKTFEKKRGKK
To be noted: at 1 µM.

Assay [10] addresses T3, Aurora kinase A (Homo sapiens) (UniProt O14965).
T3 sequence (whole entry): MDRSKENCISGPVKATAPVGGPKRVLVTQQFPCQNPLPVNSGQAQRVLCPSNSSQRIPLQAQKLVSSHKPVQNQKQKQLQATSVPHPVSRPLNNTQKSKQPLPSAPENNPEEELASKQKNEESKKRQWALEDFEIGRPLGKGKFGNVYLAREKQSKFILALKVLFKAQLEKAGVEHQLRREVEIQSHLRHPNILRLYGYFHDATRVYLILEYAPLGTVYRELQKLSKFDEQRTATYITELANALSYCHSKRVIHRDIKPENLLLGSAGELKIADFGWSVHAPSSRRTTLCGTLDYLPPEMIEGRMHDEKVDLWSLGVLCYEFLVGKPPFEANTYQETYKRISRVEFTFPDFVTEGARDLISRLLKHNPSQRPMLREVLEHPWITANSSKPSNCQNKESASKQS
To be noted: at 0.1 µM.

Assay [11] deals with T3, Aurora kinase A (Homo sapiens). To be noted: at 1 µM.
Assay [12] addresses Aurora kinase B (Homo sapiens) (UniProt Q96GD4). Conditions: at 0.1 µM.
Assay [13] shares this target. Conditions: at 1 µM.
Assay [14] deals with T4, Aurora kinase C (Homo sapiens) (UniProt Q9UQB9).
T4 sequence (whole entry): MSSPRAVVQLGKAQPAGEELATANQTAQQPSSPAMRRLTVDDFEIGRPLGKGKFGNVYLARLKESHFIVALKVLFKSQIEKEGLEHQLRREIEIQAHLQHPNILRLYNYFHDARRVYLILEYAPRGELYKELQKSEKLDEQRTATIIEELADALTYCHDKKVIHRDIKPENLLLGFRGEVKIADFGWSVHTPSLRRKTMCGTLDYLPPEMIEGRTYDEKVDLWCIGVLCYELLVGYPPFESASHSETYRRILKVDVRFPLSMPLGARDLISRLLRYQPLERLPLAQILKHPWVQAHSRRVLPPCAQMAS
To be noted: at 0.1 µM.

Assay [15] concerns the target T4, Aurora kinase C (Homo sapiens). Conditions: at 1 µM.
The target of assay [16] is Serine/threonine-protein kinase 10 (Homo sapiens) (UniProt O94804). To be noted: at 0.1 µM.
Chain of Serine/threonine-protein kinase 10 (Homo sapiens) (O94804 whole entry, looked up): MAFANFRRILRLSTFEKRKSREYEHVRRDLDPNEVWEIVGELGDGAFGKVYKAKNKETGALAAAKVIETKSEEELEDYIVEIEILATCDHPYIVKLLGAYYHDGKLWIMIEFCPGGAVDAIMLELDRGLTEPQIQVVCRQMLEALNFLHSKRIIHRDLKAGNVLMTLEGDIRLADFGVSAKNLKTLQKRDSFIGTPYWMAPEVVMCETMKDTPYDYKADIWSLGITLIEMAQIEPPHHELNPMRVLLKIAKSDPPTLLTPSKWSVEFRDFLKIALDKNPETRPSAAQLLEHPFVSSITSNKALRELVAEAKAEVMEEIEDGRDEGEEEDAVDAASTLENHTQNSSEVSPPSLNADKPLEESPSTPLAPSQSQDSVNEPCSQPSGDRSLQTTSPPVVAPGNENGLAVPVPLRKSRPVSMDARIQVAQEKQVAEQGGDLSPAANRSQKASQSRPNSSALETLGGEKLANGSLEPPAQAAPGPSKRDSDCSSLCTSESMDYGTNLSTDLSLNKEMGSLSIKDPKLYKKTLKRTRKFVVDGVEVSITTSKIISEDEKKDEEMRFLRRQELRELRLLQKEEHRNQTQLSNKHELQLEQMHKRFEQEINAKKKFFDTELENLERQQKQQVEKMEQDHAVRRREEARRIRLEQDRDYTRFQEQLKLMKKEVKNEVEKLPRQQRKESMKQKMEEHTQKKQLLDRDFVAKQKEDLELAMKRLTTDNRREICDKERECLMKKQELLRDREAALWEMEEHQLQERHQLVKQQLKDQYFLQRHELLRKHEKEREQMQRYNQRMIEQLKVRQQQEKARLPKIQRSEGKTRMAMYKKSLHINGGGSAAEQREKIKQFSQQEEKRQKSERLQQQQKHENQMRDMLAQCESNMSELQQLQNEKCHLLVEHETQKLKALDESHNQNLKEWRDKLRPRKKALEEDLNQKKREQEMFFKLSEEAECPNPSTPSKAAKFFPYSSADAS
For assay [17] the target is unchanged. To be noted: at 1 µM.
Assay [18] addresses T5, Mitogen-activated protein kinase kinase kinase kinase 2 (Homo sapiens) (UniProt Q12851).
T5 sequence (whole entry): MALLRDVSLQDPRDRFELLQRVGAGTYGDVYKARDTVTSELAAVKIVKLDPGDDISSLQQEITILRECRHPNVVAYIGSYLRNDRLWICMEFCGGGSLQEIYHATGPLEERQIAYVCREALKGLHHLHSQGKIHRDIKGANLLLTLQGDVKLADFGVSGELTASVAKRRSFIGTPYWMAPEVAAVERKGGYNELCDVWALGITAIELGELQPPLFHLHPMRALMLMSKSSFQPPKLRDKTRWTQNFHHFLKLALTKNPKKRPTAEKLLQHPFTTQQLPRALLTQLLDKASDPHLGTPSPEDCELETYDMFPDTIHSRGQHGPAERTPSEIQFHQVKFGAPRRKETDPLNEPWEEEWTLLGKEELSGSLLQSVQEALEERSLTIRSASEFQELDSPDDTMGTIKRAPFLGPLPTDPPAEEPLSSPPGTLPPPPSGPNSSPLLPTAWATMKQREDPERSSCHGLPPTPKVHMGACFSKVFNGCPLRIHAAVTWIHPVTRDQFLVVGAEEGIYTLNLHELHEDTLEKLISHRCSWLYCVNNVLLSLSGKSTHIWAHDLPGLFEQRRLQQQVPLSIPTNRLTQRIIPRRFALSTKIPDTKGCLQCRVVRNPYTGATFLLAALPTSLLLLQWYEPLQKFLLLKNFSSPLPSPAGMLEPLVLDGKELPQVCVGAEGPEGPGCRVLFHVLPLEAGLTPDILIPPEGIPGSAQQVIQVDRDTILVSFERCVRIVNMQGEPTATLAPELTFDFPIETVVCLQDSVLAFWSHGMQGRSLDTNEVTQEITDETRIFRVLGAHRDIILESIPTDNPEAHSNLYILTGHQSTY
To be noted: at 0.1 µM.

In assay [19] the target is T5, Mitogen-activated protein kinase kinase kinase kinase 2 (Homo sapiens). Conditions: at 1 µM.
Assay [20] has as its target Mitogen-activated protein kinase kinase kinase kinase 4 (Homo sapiens) (UniProt O95819). To be noted: at 0.1 µM.

Chain of Mitogen-activated protein kinase kinase kinase kinase 4 (Homo sapiens) (O95819 2-1239 limits assumed): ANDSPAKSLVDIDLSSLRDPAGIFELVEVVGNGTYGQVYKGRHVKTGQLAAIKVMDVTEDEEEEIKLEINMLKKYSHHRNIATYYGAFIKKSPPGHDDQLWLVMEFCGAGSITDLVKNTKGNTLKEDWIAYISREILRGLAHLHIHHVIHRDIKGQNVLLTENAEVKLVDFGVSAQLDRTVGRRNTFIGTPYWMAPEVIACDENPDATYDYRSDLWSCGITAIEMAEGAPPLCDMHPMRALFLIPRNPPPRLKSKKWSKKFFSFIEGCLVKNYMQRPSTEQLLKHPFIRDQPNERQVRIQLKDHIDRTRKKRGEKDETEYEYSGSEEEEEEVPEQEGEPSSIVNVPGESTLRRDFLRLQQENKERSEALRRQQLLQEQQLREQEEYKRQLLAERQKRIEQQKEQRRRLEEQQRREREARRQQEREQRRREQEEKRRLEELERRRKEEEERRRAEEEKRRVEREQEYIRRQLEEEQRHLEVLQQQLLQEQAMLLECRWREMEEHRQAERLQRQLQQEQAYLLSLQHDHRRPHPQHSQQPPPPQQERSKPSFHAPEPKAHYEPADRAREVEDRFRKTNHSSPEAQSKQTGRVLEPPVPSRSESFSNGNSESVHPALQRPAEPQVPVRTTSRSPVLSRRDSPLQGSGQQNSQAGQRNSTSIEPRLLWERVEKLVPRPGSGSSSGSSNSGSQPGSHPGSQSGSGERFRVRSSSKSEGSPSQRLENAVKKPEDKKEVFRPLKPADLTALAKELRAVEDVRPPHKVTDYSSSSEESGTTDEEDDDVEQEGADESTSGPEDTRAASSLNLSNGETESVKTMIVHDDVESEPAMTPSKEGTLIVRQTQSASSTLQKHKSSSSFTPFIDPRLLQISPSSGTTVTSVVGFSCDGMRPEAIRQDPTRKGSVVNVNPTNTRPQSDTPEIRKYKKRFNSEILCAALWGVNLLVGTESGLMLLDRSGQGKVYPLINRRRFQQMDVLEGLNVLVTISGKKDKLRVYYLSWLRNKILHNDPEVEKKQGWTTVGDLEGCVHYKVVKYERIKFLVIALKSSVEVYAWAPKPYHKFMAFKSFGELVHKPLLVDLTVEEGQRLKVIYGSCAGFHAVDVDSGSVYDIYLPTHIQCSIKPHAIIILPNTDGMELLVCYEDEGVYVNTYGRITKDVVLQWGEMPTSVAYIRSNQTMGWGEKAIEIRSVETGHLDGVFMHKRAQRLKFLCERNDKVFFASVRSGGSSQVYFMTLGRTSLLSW
Chain of Aurora kinase B (Homo sapiens) (Q96GD4 whole entry): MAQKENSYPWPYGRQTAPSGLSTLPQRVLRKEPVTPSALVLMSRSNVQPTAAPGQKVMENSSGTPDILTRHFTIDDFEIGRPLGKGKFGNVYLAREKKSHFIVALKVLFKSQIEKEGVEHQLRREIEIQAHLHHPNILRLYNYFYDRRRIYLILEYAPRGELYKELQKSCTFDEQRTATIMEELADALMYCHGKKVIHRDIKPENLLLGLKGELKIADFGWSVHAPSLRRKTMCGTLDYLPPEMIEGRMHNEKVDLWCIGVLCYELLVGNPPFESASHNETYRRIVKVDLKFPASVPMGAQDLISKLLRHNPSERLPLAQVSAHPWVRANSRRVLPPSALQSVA
Chain of NT-3 growth factor receptor (Homo sapiens) (Q16288 32-839 limits assumed): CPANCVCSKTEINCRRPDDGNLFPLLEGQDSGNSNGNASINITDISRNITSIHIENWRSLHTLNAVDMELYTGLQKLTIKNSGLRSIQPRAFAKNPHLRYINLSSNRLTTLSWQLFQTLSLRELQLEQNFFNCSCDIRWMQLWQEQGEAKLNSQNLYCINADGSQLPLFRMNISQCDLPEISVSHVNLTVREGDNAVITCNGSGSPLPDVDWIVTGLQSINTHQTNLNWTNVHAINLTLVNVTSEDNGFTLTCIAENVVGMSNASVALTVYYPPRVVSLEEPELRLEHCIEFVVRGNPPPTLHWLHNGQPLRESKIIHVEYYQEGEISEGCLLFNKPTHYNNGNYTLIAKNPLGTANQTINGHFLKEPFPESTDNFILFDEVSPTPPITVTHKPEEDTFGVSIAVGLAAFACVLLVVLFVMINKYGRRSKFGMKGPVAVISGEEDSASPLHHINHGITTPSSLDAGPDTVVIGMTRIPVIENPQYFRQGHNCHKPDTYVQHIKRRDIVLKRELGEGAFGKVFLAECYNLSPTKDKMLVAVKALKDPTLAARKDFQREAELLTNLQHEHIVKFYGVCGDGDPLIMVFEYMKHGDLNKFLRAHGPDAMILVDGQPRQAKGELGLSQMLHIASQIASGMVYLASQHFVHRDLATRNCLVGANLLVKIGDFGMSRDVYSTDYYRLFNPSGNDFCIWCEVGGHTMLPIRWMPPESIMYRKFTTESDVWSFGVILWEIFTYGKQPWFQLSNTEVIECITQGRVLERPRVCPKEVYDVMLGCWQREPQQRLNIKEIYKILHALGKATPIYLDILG

In general, inhibition refers to the drop in the measured response relative to a control, in per cent. With `CCN(CC)S(=O)(=O)c1ccc(OC)c(Nc2ncc(-c3ccccc3)o2)c1`, the inhibition was 41.5% in assay [1]; 5.72% in assay [2]; 41.5% in [3]; 4.27% in [4]; 35.2% in [5]; 3.92% in assay [6]. The inhibition in assay [7] is 24.9%; in [8], -1.59%; in [9], 8.57%; in assay [10], 1.61%; in [11], 13.9%; in assay [12] it was 1.33%. Besides, the inhibition was 4.64% in [13]; 2.12% in assay [14]; -4.34% in [15]; 2.55% in [16]; 8.37% in [17]; 1.18% in [18]. Also, the figures for the inhibition in assay [19] and in assay [20] were 1.77% and 2.08%, respectively.

In the case of `Cc1ccc2c(-c3ccnc(Nc4ccccc4)n3)c(-c3ccc(F)cc3)nn2n1`, the inhibition came to 31.6% in assay [1]; 5.12% in [2]; 20.2% in assay [3]; 4.3% in assay [4]; 11.8% in [5]; 8.09% in assay [6]. In addition, the inhibition is 31.4% in [7]; -4.65% in assay [8]; 6.11% in [9]; 3.75% in assay [10]; 16.4% in assay [11]; -4.16% in [12]. Besides, the inhibition in assay [13] was 12.9%; in assay [14] it was 2.67%; in assay [15], 25.2%; in assay [16], 7.71%; in [17] it was 22.8%; in assay [18], 0.67%. Moreover, the inhibition in assay [19] was found to be 3.98%; in assay [20] it was 12.3%.

`COc1cccc(-n2ncc3c(N/N=C/c4ccc(F)cc4)ncnc32)c1`: the inhibition was determined as 4.65% in [1]; 3.34% in [2]; 4.5% in [3]; 3.31% in assay [4]; 6.74% in assay [5]; 4.3% in assay [6]. Further, the inhibition in assay [7] was 8.25%; in [8] it was -4.95%; in assay [9], 10.9%; in [10], 2.1%; in assay [11], 18.5%; in assay [12] it was 4.02%. In addition, the inhibition in assay [13] was determined as 12.9%; in assay [14], 2.64%; in assay [15], 3.29%; in [16], 6.75%; in assay [17] it was 10.9%; in assay [18], 0.43%. For the same compound, the inhibition worked out at 0.63% in assay [19] and 5.23% in [20].

Regarding `CCN1CCC(CC(=O)Nc2n[nH]c3nnc(-c4cccc(F)c4F)cc23)CC1`, the inhibition in assay [1] was -2.79%; in assay [2], 0.47%; in [3], 0.8%; in [4], 0.17%; in assay [5], 0.31%; in [6] it was -0.72%. The inhibition in assay [7] worked out at 3.03%; in assay [8] it was 0.26%; in assay [9], 1.38%; in assay [10], 3.98%; in assay [11] it was 2.34%; in assay [12] it was 0.22%. The inhibition in [13] was 4.4%; in [14], 1.43%; in assay [15], 4.58%; in assay [16], 3.88%; in assay [17] it was 4.08%; in assay [18], 0.29%. Further, the figures for the inhibition in assay [19] and in assay [20] were 5.3% and 2.42%, respectively.

(Values after ChEMBL document CHEMBL1961873, “Compounds: GSK PKIS; Assays: Nanosyn kinase panel” (2012).)
